The list shows a part of the results. A number with no mark means an inactive call. No rule for the calls is given here.
Assay: OPRM1-OPRD1 heterodimer inverse agonism – cell-based, luminescence, counter-screen for HTR5A inverse agonist project (AID 504912);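 also: 0% = cells with DMSO and 100% = wells without cells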
Conditions: U2OS counter-screen cells, complementation luminescence; at 9.3 µM; active compounds read high
For `Cc1cc(C)n(-c2ccc(Cl)c(C(=O)O)n2)n1`, the inhibition was -60.3%.
`CCOC(=O)NC(=O)C(=CNc1cccc(OC)c1)C(=O)NC(=O)OCC` gave an inhibition of -172%.
`Cc1noc(C)c1COc1cccc(C(=O)Nc2cccnc2)c1` gave an inhibition of 3.69%.
With `O=C(/C=C/c1ccc(Cl)c([N+](=O)[O-])c1)c1ccc(O)cc1` the inhibition was -15.2%.
Work on `COc1ccc(-c2nnc(SC(C)C(=O)NC3CC3)o2)cc1` (configuration not stated) yielded an inhibition of -19.6%.
`O=c1ccc2c(-c3ccccc3S(=O)(=O)O)c3ccc(O)c(O)c3oc-2c1O` gave an inhibition of -10.2%.
Work on `CCCCCCCCc1c(O)nc(-n2[nH]c(C)c(CCO)c2=O)[nH]c1=O` yielded an inhibition of -29.4%.

Source: PubChem BioAssay AID504912 (The Scripps Research Institute Molecular Screening Center, 2011)
